# Several values for one entry are separate records, joined by “and”; a condition that tells them apart may be missing. Equal entries are not always repeated. Some structures have more than one record in an assay (separate samples or runs), and their calls can disagree. Activity calls are given as the source filed them. The calls were made as follows: active = hit-call score of the fitted dose curve at least 0.9, where 1 is the maximum; inactive = score below 0.9.
# Key:
# [1] = read-out: Vascular endothelial growth factor receptor 2 (Homo sapiens) (UniProt P35968); assay: BSK_4H_VEGFRII: BioMAP Diversity Plus: 4H Assay for Vascular endothelial growth factor receptor 2 (VEGFR2) Biomarker Activity (AID 2283031); conditions: primary human endothelial cells (HUVEC); actives raise or lower the signal;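 as to AC50: cell-surface VEGFR2 protein level quantified by ELISA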
# Method in brief: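 VEGFRII levels on human vascular endothelial primary cells were determined by ELISA at 24 hours post-dosing, with gain- or loss-of-signal fitted against DMSO controls.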
# [2] = read-out: Human Leukocyte Antigen - DR isotype (HLADR), HLA-DRA (gene 3122); assay: BSK_BE3C_HLADR: BioMAP Diversity Plus: BE3C Assay for Human Leukocyte Antigen - DR isotype (HLADR) Biomarker Activity (AID 2283032); conditions: primary human bronchial epithelial cells; actives raise or lower the signal
# Method in brief: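 Human primary bronchial epithelial cells (BE3C system) exposed to compound for 24 hours; cell-surface HLA-DR measured by ELISA, fitted bidirectionally relative to DMSO. Total protein by SRB in parallel cultures tracked cytotoxicity.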
# [3] = read-out: Vascular cell adhesion molecule 1 (VCAM1), VCAM1 (gene 7412); assay: BSK_4H_VCAM1: BioMAP Diversity Plus: 4H Assay for Vascular cell adhesion molecule 1 (VCAM1) Biomarker Activity (AID 2283033); conditions: primary human endothelial cells (HUVEC); actives raise or lower the signal
# Method in brief: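 Primary human umbilical vein endothelial cells, 4H stimulation system, treated for 24 h; cell-surface VCAM-1 quantified by ELISA. Bidirectional fitting against DMSO; cytotoxicity tracked by SRB total-protein staining in parallel cultures.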
# [4] = read-out: Interferon-gamma inducible Protein 10 (IP10), CXCL10 (gene 3627); assay: BSK_BE3C_IP10: BioMAP Diversity Plus: BE3C Assay for Interferon-gamma inducible Protein 10 (IP10) Biomarker Activity (AID 2283034); conditions: primary human bronchial epithelial cells; actives raise or lower the signal
# Method in brief: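 Primary human bronchial epithelial cells, with IP-10 measured by ELISA 24 hours after chemical dosing. Bidirectional fit against DMSO; cytotoxicity checked by SRB total protein staining in parallel cultures.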
# [5] = read-out: Transforming growth factor beta 1 (TGFb1), TGFB1 (gene 7040); assay: BSK_BE3C_TGFb1: BioMAP Diversity Plus: BE3C Assay for Transforming growth factor beta 1 (TGFb1) Biomarker Activity (AID 2283036); conditions: primary human bronchial epithelial cells; actives raise or lower the signal
# Method in brief: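 Primary human bronchial epithelial cells dosed with chemical; TGF-b1 measured by ELISA 24 h after dosing. Bidirectional curve fitting against DMSO negative control; SRB total-protein staining in parallel cultures gauged cytotoxicity.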
# [6] = read-out: Plasminogen activator inhibitor-1 (PAI1), SERPINE1 (gene 5054); assay: BSK_BE3C_PAI1: BioMAP Diversity Plus: BE3C Assay for Plasminogen activator inhibitor-1 (PAI1) Biomarker Activity (AID 2283037); conditions: primary human bronchial epithelial cells; actives raise or lower the signal
# Method in brief: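 Primary human bronchial epithelial cells (BE3C system) exposed 24 h; PAI-1 quantified by ELISA. Parallel sulforhodamine B staining of total protein flags cytotoxicity. Bidirectional fit versus DMSO.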
# [7] = read-out: urokinase plasminogen activator (uPA), PLAU (gene 5328); assay: BSK_BE3C_uPA: BioMAP Diversity Plus: BE3C Assay for urokinase plasminogen activator (uPA) Biomarker Activity (AID 2283038); conditions: primary human bronchial epithelial cells; actives raise or lower the signal;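 as to outcome: uPA protein level quantified by ELISA in cell cultures; uPA read one day after compound addition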
# Method in brief: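 Measured by ELISA: uPA from human primary bronchial epithelial cells 24 h after chemical treatment. Values derive from bidirectional curve fitting with DMSO serving as negative control. Total protein by SRB staining in parallel wells flagged overt cytotoxicity.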
# [8] = read-out: Urokinase-type plasminogen activator receptor (uPAR), PLAUR (gene 5329); assay: BSK_BE3C_uPAR: BioMAP Diversity Plus: BE3C Assay for Urokinase-type plasminogen activator receptor (uPAR) Biomarker Activity (AID 2283039); conditions: primary human bronchial epithelial cells; actives raise or lower the signal;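 as to outcome: uPAR protein level measured by ELISA on the cells; cells exposed to compound for one day before measurement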
# Method in brief: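 Primary human bronchial epithelial cells dosed for 24 h; uPAR quantified by ELISA with bidirectional fitting against DMSO. Overt cytotoxicity assessed in parallel cultures by SRB total-protein staining (0.1% SRB, 560 nm).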
# [9] = read-out: Interleukin-6 (IL6), IL6 (gene 3569); assay: BSK_CASM3C_IL6: BioMAP Diversity Plus: CASM3C Assay for Interleukin-6 (IL6) Biomarker Activity for (AID 2283040); conditions: primary human coronary artery smooth muscle cells; actives raise or lower the signal
# [10] = read-out: Monokine induced gamma interferon (MIG), CXCL9 (gene 4283); assay: BSK_BE3C_MIG: BioMAP Diversity Plus: BE3C Assay for Monokine induced gamma interferon (MIG) Biomarker Activity (AID 2283035); conditions: primary human bronchial epithelial cells; actives raise or lower the signal;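 as to outcome: MIG protein measured by ELISA in BE3C cultures after 24 h of dosing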
# Method in brief: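 MIG level was determined by ELISA after 24 h chemical treatment of primary human bronchial epithelial cells. Values were fitted bidirectionally with DMSO as the negative control and activity baseline.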
smiles,measurement,setting,value
CCOC(=O)CCCCCCCCC(=O)OCC,outcome,[1],inactive
same,outcome,[2],inactive
same,outcome,[3],inactive
same,outcome,[4],inactive
same,outcome,[5],inactive
same,outcome,[6],inactive
same,outcome,[7],inactive
same,outcome,[8],inactive
same,outcome,[9],inactive
CC(C)(CO)CO,outcome,[1],inactive
same,outcome,[2],inactive
same,outcome,[3],inactive
same,AC50,[4],5.62 µM (active)
same,outcome,[4],inactive
same,outcome,[6],inactive
same,outcome,[7],inactive
same,outcome,[8],inactive
same,outcome,[9],inactive
CC1(C)[C@H](C=C(Cl)Cl)[C@H]1C(=O)OCc1cccc(Oc2ccccc2)c1,outcome,[1],inactive
same,outcome,[2],inactive
same,outcome,[3],inactive
same,outcome,[4],inactive
same,outcome,[5],inactive
same,outcome,[6],inactive
same,outcome,[7],inactive
same,outcome,[8],inactive
same,outcome,[9],inactive
CC(=O)c1ccc(C)cc1,AC50,[1],1.45 µM (active)
same,outcome,[1],inactive
same,outcome,[2],inactive
same,outcome,[3],inactive
same,outcome,[4],inactive
same,outcome,[6],inactive
same,outcome,[7],inactive
same,outcome,[8],inactive
same,outcome,[9],inactive
CCCCOCCOCCO,outcome,[1],inactive
same,outcome,[2],inactive
same,outcome,[3],inactive
same,outcome,[4],inactive
same,outcome,[5],inactive
same,outcome,[6],inactive
same,outcome,[7],inactive
same,outcome,[8],inactive
same,outcome,[9],inactive
CC(C)(C)c1cccc(O)c1,outcome,[1],inactive
same,outcome,[2],inactive
same,outcome,[3],inactive
same,outcome,[4],inactive
same,outcome,[5],inactive
same,outcome,[6],inactive
same,outcome,[7],inactive
same,outcome,[8],inactive
same,outcome,[9],inactive
COc1ccccc1NC(=O)CC(C)=O,outcome,[1],inactive
same,outcome,[2],inactive
same,outcome,[3],inactive
same,outcome,[4],inactive
same,outcome,[5],inactive
same,outcome,[6],inactive
same,outcome,[7],inactive
same,outcome,[8],inactive
same,outcome,[9],inactive
CC(=O)CCC=C(C)CCC=C(C)C,outcome,[1],inactive
same,outcome,[2],inactive
same,AC50,[3],28.9 µM (active)
same,outcome,[4],inactive
same,outcome,[5],inactive
same,outcome,[6],inactive
same,outcome,[7],inactive
same,outcome,[8],inactive
same,outcome,[9],inactive
CC(C)CCCC(C)(C)O,outcome,[1],inactive
same,outcome,[2],inactive
same,outcome,[3],inactive
same,outcome,[4],inactive
same,outcome,[10],inactive
same,outcome,[6],inactive
same,outcome,[7],inactive
same,outcome,[8],inactive
same,outcome,[9],inactive
C=C1CC/C=C(\C)CC[C@@H]2[C@@H]1CC2(C)C,AC50,[1],29.1 µM (active)
same,outcome,[2],inactive
same,AC50,[3],29.8 µM (active)
same,AC50,[4],28.6 µM (active)
same,outcome,[10],inactive
same,outcome,[5],inactive
same,outcome,[6],inactive
same,outcome,[7],inactive
same,outcome,[8],inactive
same,outcome,[9],inactive
O=C1OC2(c3ccc(O)cc3Oc3cc(O)ccc32)c2ccccc21,outcome,[1],inactive
same,outcome,[2],inactive
same,outcome,[3],inactive
same,outcome,[4],inactive
same,outcome,[5],inactive
same,outcome,[6],inactive
same,outcome,[7],inactive
same,outcome,[8],inactive
same,outcome,[9],inactive
c1ccc2c(c1)-c1ccc3ccc4cccc5cc-2c1c3c45,outcome,[1],inactive
same,AC50,[2],2.57 µM (active)
same,AC50,[3],3.53 µM (active)
same,outcome,[4],inactive
same,outcome,[10],inactive
same,outcome,[5],inactive
same,outcome,[6],inactive
same,outcome,[7],inactive
same,outcome,[8],inactive
same,outcome,[9],inactive
CC/C(=C(\c1ccccc1)c1ccc(OCCN(C)C)cc1)c1ccccc1,AC50,[1],4.71 µM (active)
same,outcome,[1],inactive
same,AC50,[2],9.68 µM (active) and 9.06 µM (active)
same,AC50,[3],8.4 µM (active) and 8.08 µM (active)
same,AC50,[4],10.3 µM (active) and 9.01 µM (active)
same,AC50,[10],12.1 µM (active) and 11.1 µM (active)
same,AC50,[5],9.23 µM (active) and 20 µM (active)
same,AC50,[6],11.5 µM (active) and 11.7 µM (active)
same,AC50,[7],9.63 µM (active) and 7.45 µM (active)
same,AC50,[8],8.83 µM (active) and 6.66 µM (active)
same,AC50,[9],27.3 µM (active) and 32.2 µM (active)
COC(=O)c1ccc(C(=O)OC)cc1,outcome,[1],inactive
same,outcome,[2],inactive
same,outcome,[3],inactive
same,outcome,[4],inactive
same,outcome,[5],inactive
same,outcome,[6],inactive
same,outcome,[7],inactive
same,outcome,[8],inactive
same,outcome,[9],inactive
OCCN1CCOCC1,outcome,[1],inactive
same,outcome,[2],inactive
same,outcome,[3],inactive
same,outcome,[4],inactive
same,outcome,[5],inactive
same,outcome,[6],inactive
same,outcome,[7],inactive
same,outcome,[8],inactive
same,outcome,[9],inactive
CCCCCCCCCC(=O)OCC,outcome,[1],inactive
same,outcome,[2],inactive
same,AC50,[3],31.7 µM (active)
same,AC50,[4],20 µM (active)
same,outcome,[10],inactive
same,AC50,[5],20 µM (active)
same,outcome,[6],inactive
same,outcome,[7],inactive
same,outcome,[8],inactive
same,AC50,[9],31.8 µM (active)
CC=CC(=O)C1=C(C)C=CCC1(C)C,outcome,[1],inactive
same,outcome,[2],inactive
same,outcome,[3],inactive
same,outcome,[4],inactive
same,outcome,[5],inactive
same,outcome,[6],inactive
same,outcome,[7],inactive
same,outcome,[8],inactive
same,outcome,[9],inactive
C=C(C)C(N)=O,outcome,[1],inactive
same,outcome,[2],inactive
same,outcome,[3],inactive
same,outcome,[4],inactive
same,outcome,[5],inactive
same,outcome,[6],inactive
same,outcome,[7],inactive
same,outcome,[8],inactive
same,outcome,[9],inactive
O=C(c1ccc(OCCN2CCCCC2)cc1)c1c(-c2ccc(O)cc2)sc2cc(O)ccc12,outcome,[1],inactive
same,AC50,[2],20.3 µM (active)
same,AC50,[3],34.5 µM (active)
same,AC50,[4],39.2 µM (active)
same,AC50,[5],31.9 µM (active)
same,AC50,[6],22.4 µM (active)
same,AC50,[7],34 µM (active)
same,AC50,[8],31.8 µM (active)
same,AC50,[9],20.1 µM (active)
Nc1ccc(N)c([N+](=O)[O-])c1,outcome,[1],inactive
same,outcome,[2],inactive
same,outcome,[3],inactive
same,outcome,[4],inactive
same,outcome,[5],inactive
same,outcome,[6],inactive
same,outcome,[7],inactive
same,outcome,[8],inactive
same,outcome,[9],inactive
c1ccc(Sc2ccccc2)cc1,outcome,[1],inactive
same,AC50,[2],29.9 µM (active)
same,AC50,[3],31.3 µM (active)
same,AC50,[4],30.1 µM (active)
same,AC50,[5],20 µM (active)
same,AC50,[6],28.1 µM (active)
same,AC50,[7],25.6 µM (active)
same,outcome,[8],inactive
same,outcome,[9],inactive

# From PubChem BioAssay (EPA / NIEHS)
